Experimental data reported in PubChem BioAssay (EPA / NIEHS).
Calls of active or inactive are those of the source. The calls were made as follows: active = hit-call score of the fitted dose curve at least 0.9, where 1 is the maximum; inactive = score below 0.9.

Tests used:
[1] = ATG_CRE_CIS: Attagene CIS-FACTORIAL HepG2 Assay for human cAMP Responsive Element (CRE) binding protein 3 (AID 2282926); settings: HepG2 CRE cis-reporter, Attagene multiplexed mRNA; actives raise or lower the signal
How it was run: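 Readout: fluorescently labelled reporter transcripts resolved by capillary electrophoresis after RT-PCR, taken 24 h post-dosing in transfected HepG2. Endogenous transcription factor activity drives each cis-element reporter; gain or loss of signal fitted relative to DMSO control.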

[2] = target: CCAAT/enhancer-binding protein beta (Homo sapiens) (UniProt P17676); assay: ATG_C_EBP_CIS: Attagene CIS-FACTORIAL HepG2 Assay for human CCAAT/Enhancer Binding Protein (C/EBP) beta (AID 2282927); settings: HepG2 Attagene cis-factorial transcription factor reporter; actives raise or lower the signal
How it was run: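 Endogenous C/EBPb-driven reporter transcripts measured in transfected human HepG2 cells at 24 h via RT-PCR and capillary electrophoresis of labelled fragments. Activity fitted in both directions relative to DMSO baseline.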

[3] = ATG_CMV_CIS: Attagene CIS-FACTORIAL HepG2 Assay for human CMV (Internal Marker) (AID 2282928); settings: HepG2 CMV promoter reporter, transcription factor profiling; actives raise or lower the signal;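 also: endpoint acts as a background internal control marker rather than a target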
How it was run: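 Reporter transcripts from transfected HepG2 cells are isolated after 24 h of chemical dosing, reverse-transcribed and amplified. Fragments labeled with 6-FAM are cut with HpaI and quantified by capillary electrophoresis; DMSO defines baseline.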

[4] = ATG_DR4_LXR_CIS: Attagene CIS-FACTORIAL HepG2 Assay for human Liver X Receptor (LXR), DR4 submotif (AID 2282929); settings: HepG2 Attagene DR4 cis-reporter, mRNA transcription; actives raise or lower the signal
How it was run: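 The endpoint is DR4-element-driven reporter transcripts after 24 h chemical exposure of transfected HepG2 cells. These were measured via RT-PCR and capillary electrophoresis, and gain or loss of signal was fitted relative to DMSO controls.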

[5] = target: Aryl hydrocarbon receptor (Homo sapiens) (UniProt P35869); assay: ATG_Ahr_CIS: Attagene CIS-FACTORIAL HepG2 Assay for human Aryl Hydrocarbon Receptor (Ahr) (AID 2282930); settings: HepG2 AhR cis-factorial reporter transcription; actives raise or lower the signal
How it was run: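 Reporter mRNA levels, quantified by RT-PCR and fluorescent capillary electrophoresis, reflect endogenous AhR transcriptional activity in HepG2 cells carrying transfected cis-promoter reporter constructs. Readout at 24 h post-dose; gain or loss fitted against DMSO baseline.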

[6] = ATG_AP_1_CIS: Attagene CIS-FACTORIAL HepG2 Assay for human Activator Protein 1 (AP-1) (AID 2282931); settings: HepG2 Attagene cis-factorial AP-1 reporter mRNA; actives raise or lower the signal
How it was run: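 Readout is reporter transcript level from endogenous transcription factor activity, quantified by RT-PCR with fluorescent primer extension and capillary electrophoresis. Transiently transfected HepG2 cells, 24 h exposure. Curves fitted both directions versus DMSO.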

[7] = ATG_AP_2_CIS: Attagene CIS-FACTORIAL HepG2 Assay for human Activator Protein 2 (AP-2) (AID 2282932); settings: HepG2 AP-2 cis-reporter, Attagene transcription factor profiling; actives raise or lower the signal
How it was run: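 Transiently transfected HepG2 cells are exposed to chemical for 24 h. Reporter transcripts are then measured as fluorescence following RT-PCR and capillary separation, and gain- or loss-of-signal is fitted relative to DMSO.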

[8] = ATG_BRE_CIS: Attagene CIS-FACTORIAL HepG2 Assay for human Bone Morphogenetic Protein (BMP) Response Element (BRE) (AID 2282933); settings: HepG2 BMP response element reporter, Attagene transcription factor profiling; actives raise or lower the signal
How it was run: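 After a 24 h chemical treatment, transiently transfected HepG2 cells were lysed for RNA; reporter transcripts were quantified by fluorescent RT-PCR and capillary electrophoresis, normalised to DMSO.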

[9] = target: Transcription factor E2F1 (Homo sapiens) (UniProt Q01094); assay: ATG_E2F_CIS: Attagene CIS-FACTORIAL HepG2 Assay for human E2F Transcription Factor 1 (AID 2282935); settings: HepG2 Attagene cis-reporter, E2F reporter RNA transcripts; actives raise or lower the signal
How it was run: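 Fluorescent RT-PCR products, digested with HpaI for 2 h at 37 C, are separated by capillary electrophoresis. Source RNA comes from transfected HepG2 cultures treated for 24 h.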

[10] = ATG_E_Box_CIS: Attagene CIS-FACTORIAL HepG2 Assay for human Enhancer Box (E-box) (AID 2282936); settings: HepG2 E-box cis-reporter transcription, actives raise or lower the signal
How it was run: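 Fluorescent reporter fragments separated by capillary electrophoresis gave the signal; mRNA came from HepG2 cells transfected with cis-element reporters and treated 24 h. Curves fitted bidirectionally relative to DMSO controls.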

[11] = ATG_M_61_CIS: Attagene CIS-FACTORIAL HepG2 Assay for M61 Transcription Factor (Internal Marker) (AID 2282937); settings: HepG2 Attagene CIS-FACTORIAL M61 internal marker reporter; actives raise or lower the signal
How it was run: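 Readout is reporter mRNA by RT-PCR, fluorescent primer extension and capillary electrophoresis, with gain or loss fitted relative to DMSO. Transfected HepG2 cells carrying endogenous-TF-driven cis reporters were exposed to chemicals for 24 hours.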

[12] = ATG_M_19_CIS: Attagene CIS-FACTORIAL HepG2 Assay for M19 Transcription Factor (Internal Marker) (AID 2282939); settings: HepG2 Attagene CIS-FACTORIAL M19 internal marker reporter; actives raise or lower the signal
How it was run: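 In this multiplexed cell assay, transiently transfected HepG2 reporter units report endogenous transcription-factor activity; after 24 hours of treatment, labelled reporter cDNA fragments are quantified by capillary electrophoresis and fitted bidirectionally against DMSO.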

[13] = ATG_ERE_CIS: Attagene CIS-FACTORIAL HepG2 Assay for Estrogen Response Element (ERE) (AID 2282940); settings: HepG2 ERE cis-reporter, Attagene RNA transcript; actives raise or lower the signal
How it was run: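 Measuring endogenous transcription factor output, the assay doses transfected HepG2 cells for 24 hours and quantifies reporter transcripts by fluorescent RT-PCR and capillary electrophoresis, with DMSO as baseline.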

[14] = ATG_Ets_CIS: Attagene CIS-FACTORIAL HepG2 Assay for human Erythroblast Transformation Specific (ETS) (AID 2282941); settings: HepG2 ETS cis-reporter transcription, actives raise or lower the signal
How it was run: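 Bidirectional fit versus DMSO of reporter mRNA signal, detected by RT-PCR and capillary electrophoresis in HepG2 cells transiently transfected with cis-element reporters and dosed 24 h.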

[15] = ATG_FoxO_CIS: Attagene CIS-FACTORIAL HepG2 Assay for human Forkhead box O (FoxO) (AID 2282943); settings: HepG2 Attagene cis-reporter, FoxO element, mRNA; actives raise or lower the signal
How it was run: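 Endogenous transcription factor activity read from multiplexed cis-promoter reporter transcripts in transiently transfected HepG2, 24 h after dosing. Reporter RNA measured via RT-PCR plus capillary electrophoresis of FAM-labeled products; gain or loss relative to DMSO.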

[16] = ATG_GATA_CIS: Attagene CIS-FACTORIAL HepG2 Assay for human GATA Binding Protein (AID 2282944); settings: HepG2 GATA cis-element reporter, Attagene multiplex mRNA; actives raise or lower the signal
How it was run: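 Measures endogenous transcription factor-driven reporter mRNA in HepG2 cells transiently carrying cis-regulated constructs. 24 h dosing; RNA via oligo(dT) reverse transcription, PCR, HpaI digestion, capillary electrophoresis; fitted relative to DMSO.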

[17] = ATG_GLI_CIS: Attagene CIS-FACTORIAL HepG2 Assay for human Zinc Finger Protein GLI1 (AID 2282945); settings: HepG2, Attagene cis-factorial reporter mRNA, GLI element; actives raise or lower the signal
How it was run: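 Bidirectional curve fits relative to DMSO, using reporter mRNA levels from RT-PCR plus capillary electrophoresis. Cells were HepG2 transiently carrying cis-regulated reporter constructs, harvested 24 h after dosing.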

[18] = target: Hepatocyte nuclear factor 3-beta (Homo sapiens) (UniProt Q9Y261); assay: ATG_FoxA2_CIS: Attagene CIS-FACTORIAL HepG2 Assay for human Forkhead box A2 (FOXA2) (AID 2282942); settings: HepG2 cis-reporter transcription factor activity, 24 h; actives raise or lower the signal
How it was run: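 Endogenous transcription factor activity is captured via cis-element-driven reporter transcripts in transfected HepG2. Total RNA taken at 24 h post-dosing; labelled RT-PCR products resolved by capillary electrophoresis. Gain or loss fitted versus DMSO.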

Measured: AC50

Sequence of Aryl hydrocarbon receptor (Homo sapiens) (P35869 whole entry, looked up): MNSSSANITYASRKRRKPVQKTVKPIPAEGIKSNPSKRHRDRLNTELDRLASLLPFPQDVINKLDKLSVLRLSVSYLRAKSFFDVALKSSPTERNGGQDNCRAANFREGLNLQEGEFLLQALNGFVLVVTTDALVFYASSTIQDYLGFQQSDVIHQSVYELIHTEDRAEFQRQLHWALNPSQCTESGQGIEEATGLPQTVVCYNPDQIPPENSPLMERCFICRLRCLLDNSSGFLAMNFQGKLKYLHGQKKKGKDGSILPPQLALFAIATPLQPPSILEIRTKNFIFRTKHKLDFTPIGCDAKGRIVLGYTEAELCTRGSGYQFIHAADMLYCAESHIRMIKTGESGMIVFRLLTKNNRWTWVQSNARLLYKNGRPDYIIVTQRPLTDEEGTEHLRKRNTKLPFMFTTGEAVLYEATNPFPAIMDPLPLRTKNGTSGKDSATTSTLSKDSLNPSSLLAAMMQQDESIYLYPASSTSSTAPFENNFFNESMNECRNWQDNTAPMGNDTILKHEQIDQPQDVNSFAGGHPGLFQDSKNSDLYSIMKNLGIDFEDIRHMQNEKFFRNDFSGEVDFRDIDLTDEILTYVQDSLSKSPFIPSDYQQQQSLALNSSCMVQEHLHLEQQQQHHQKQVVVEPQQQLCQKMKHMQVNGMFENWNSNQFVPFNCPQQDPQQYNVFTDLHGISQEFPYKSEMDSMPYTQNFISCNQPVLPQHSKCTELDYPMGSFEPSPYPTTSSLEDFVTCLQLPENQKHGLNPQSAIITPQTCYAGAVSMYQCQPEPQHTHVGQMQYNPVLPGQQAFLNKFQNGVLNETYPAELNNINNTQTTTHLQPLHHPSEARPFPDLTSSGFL
Sequence of Transcription factor E2F1 (Homo sapiens) (Q01094 whole entry, looked up): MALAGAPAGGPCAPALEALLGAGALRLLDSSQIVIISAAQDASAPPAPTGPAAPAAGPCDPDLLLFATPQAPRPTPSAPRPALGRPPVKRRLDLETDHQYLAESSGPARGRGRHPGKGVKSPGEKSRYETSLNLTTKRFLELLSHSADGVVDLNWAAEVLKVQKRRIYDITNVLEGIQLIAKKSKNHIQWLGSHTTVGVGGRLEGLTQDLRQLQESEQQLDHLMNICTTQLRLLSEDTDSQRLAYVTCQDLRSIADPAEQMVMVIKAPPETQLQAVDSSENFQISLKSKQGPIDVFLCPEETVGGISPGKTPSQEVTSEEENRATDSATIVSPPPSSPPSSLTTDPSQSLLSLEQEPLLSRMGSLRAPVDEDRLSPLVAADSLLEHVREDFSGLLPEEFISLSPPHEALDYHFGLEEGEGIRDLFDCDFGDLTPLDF
Sequence of CCAAT/enhancer-binding protein beta (Homo sapiens) (P17676 whole entry, looked up, the tested form may be a part): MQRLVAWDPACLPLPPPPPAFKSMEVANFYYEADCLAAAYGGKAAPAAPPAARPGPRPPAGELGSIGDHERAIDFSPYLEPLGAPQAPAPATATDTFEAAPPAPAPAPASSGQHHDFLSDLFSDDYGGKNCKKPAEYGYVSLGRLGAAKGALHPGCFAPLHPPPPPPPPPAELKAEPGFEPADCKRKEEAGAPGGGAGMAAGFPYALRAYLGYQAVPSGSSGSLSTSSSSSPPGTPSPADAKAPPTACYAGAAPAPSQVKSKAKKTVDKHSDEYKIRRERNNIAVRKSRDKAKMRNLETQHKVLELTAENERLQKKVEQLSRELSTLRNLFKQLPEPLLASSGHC
Sequence of Hepatocyte nuclear factor 3-beta (Homo sapiens) (Q9Y261 whole entry, looked up): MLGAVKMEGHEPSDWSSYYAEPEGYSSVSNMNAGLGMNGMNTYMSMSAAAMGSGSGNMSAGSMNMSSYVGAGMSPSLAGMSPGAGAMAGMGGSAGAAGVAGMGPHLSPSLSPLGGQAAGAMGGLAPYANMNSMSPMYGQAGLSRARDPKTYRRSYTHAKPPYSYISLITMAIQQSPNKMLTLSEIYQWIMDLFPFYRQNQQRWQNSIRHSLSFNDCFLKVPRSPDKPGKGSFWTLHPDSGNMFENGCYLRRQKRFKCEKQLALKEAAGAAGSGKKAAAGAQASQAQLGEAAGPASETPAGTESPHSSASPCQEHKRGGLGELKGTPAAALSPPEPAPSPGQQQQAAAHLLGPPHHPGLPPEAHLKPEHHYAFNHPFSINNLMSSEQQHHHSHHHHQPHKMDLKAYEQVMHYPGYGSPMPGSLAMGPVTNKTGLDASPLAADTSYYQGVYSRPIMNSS

Nc1ccc(F)c([N+](=O)[O-])c1
not listed: [18]
inactive: all other assays above

O=C(O)CCCCCCCCCCC(=O)O
inactive: all assays above

c1ccc2sc(SN(C3CCCCC3)C3CCCCC3)nc2c1
active: [3] 8.13 µM | [5] 49.1 µM | [6] 11.9 µM
inactive: all other assays above

O=C1O[C@@H]2[C@@H](O)[C@H](O)O[C@@H]2[C@H]1O
inactive: all assays above
